In PubChem BioAssay (NCI):
This is part of a sample that, as a whole, favours compounds with a hit. Of some 83,000 tested, about 20% had one in any assay.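 Each cell line was grown in a 96-well plate and treated with one concentration of compound for 48 hours. Values below 10 were considered active.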 The source made the active and inactive calls.

Columns and labels:
Experiment in all cases: NCI-60 one-dose screen, 48 h (100 = growth as untreated, 0 = no growth, -100 = all killed)
Conditions in all cases: 10 µM unless noted
DU-145 prostate = test system: DU-145 prostate
K-562 leukemia = test system: K-562 leukemia
MALME-3M melanoma = test system: MALME-3M melanoma
MDA-MB-231 breast = test system: MDA-MB-231 breast
RXF 393 renal = test system: RXF 393 renal
SF-268 CNS = test system: SF-268 CNS
SF-295 CNS = test system: SF-295 CNS
SF-539 CNS = test system: SF-539 CNS
UACC-257 melanoma = test system: UACC-257 melanoma
M14 melanoma = test system: M14 melanoma
HCT-15 colon = test system: HCT-15 colon
HT29 colon = test system: HT29 colon
SNB-75 CNS = test system: SNB-75 CNS
SNB-19 CNS = test system: SNB-19 CNS
U251 CNS = test system: U251 CNS
PC-3 prostate = test system: PC-3 prostate
SK-MEL-5 melanoma = test system: SK-MEL-5 melanoma
UACC-62 melanoma = test system: UACC-62 melanoma
LOX IMVI melanoma = test system: LOX IMVI melanoma
SK-MEL-28 melanoma = test system: SK-MEL-28 melanoma

Measured: growth

O=C(CNC(=O)c1cccc2ccccc12)Nc1ccccc1Cc1ccccc1
inactive: DU-145 prostate 48.4% [5 µM] | K-562 leukemia 12.3% [5 µM] | MALME-3M melanoma 46.8% [5 µM] | MDA-MB-231 breast 64.1% [5 µM] | RXF 393 renal 47.2% [5 µM] | SF-268 CNS 48.6% [5 µM] | SF-295 CNS 17.1% [5 µM] | SF-539 CNS 26.7% [5 µM] | UACC-257 melanoma 25.4% [5 µM] | M14 melanoma 10.6% [5 µM] | HCT-15 colon 28% [5 µM] | SNB-75 CNS 32% [5 µM] | SNB-19 CNS 54.3% [5 µM] | U251 CNS 24.3% [5 µM] | PC-3 prostate 31.6% [5 µM] | SK-MEL-5 melanoma 34.4% [5 µM] | UACC-62 melanoma 51.3% [5 µM] | LOX IMVI melanoma 38.2% [5 µM] | SK-MEL-28 melanoma 61% [5 µM]
active: HT29 colon 4.74% [5 µM]

Fc1ccccc1C1c2ccccc2-c2nccn21 (stereo not given)
inactive: DU-145 prostate 99.2% | K-562 leukemia 73.9% | MALME-3M melanoma 98.2% | MDA-MB-231 breast 102% | SF-268 CNS 109% | SF-295 CNS 89.3% | SF-539 CNS 98.9% | UACC-257 melanoma 96.6% | M14 melanoma 104% | HCT-15 colon 99.2% | HT29 colon 100% | SNB-75 CNS 98.2% | SNB-19 CNS 100% | U251 CNS 98.8% | PC-3 prostate 87.3% | SK-MEL-5 melanoma 97% | UACC-62 melanoma 89% | LOX IMVI melanoma 98.1% | SK-MEL-28 melanoma 109%
active: RXF 393 renal -1.68%

C(#Cc1ccccc1C#Cc1ccccn1)c1ccc(OCCCCCCOc2ccc(C#Cc3ccccc3C#Cc3ccccn3)cc2)cc1
inactive: DU-145 prostate 76.2% | K-562 leukemia 31.6% | MALME-3M melanoma 99.6% | MDA-MB-231 breast 35.3% | RXF 393 renal 45.6% | SF-268 CNS 88.9% | SF-539 CNS 25.4% | UACC-257 melanoma 34.2% | M14 melanoma 23.4% | HCT-15 colon 41.2% | HT29 colon 93% | SNB-75 CNS 92.6% | SNB-19 CNS 72.5% | U251 CNS 50.3% | PC-3 prostate 39.6% | SK-MEL-5 melanoma 20.6% | UACC-62 melanoma 23.9% | LOX IMVI melanoma 14.7% | SK-MEL-28 melanoma 81.8%
active: SF-295 CNS -3.2%

CCCCCCCC[Si](OCC)(OCC)OCC
inactive: DU-145 prostate 105% | K-562 leukemia 99.2% | MALME-3M melanoma 91.6% | MDA-MB-231 breast 104% | RXF 393 renal 104% | SF-268 CNS 104% | SF-295 CNS 111% | SF-539 CNS 98.8% | UACC-257 melanoma 114% | M14 melanoma 98.7% | HCT-15 colon 107% | HT29 colon 103% | SNB-75 CNS 85.2% | SNB-19 CNS 100% | U251 CNS 98.9% | PC-3 prostate 91.5% | SK-MEL-5 melanoma 111% | UACC-62 melanoma 104% | LOX IMVI melanoma 103% | SK-MEL-28 melanoma 104%

O[N+]1=CC=CCC1=S.On1ccccc1=S.[Zn]
active: DU-145 prostate -90.1% | K-562 leukemia -17.7% | MALME-3M melanoma -54.9% | MDA-MB-231 breast -81.4% | RXF 393 renal -84.9% | SF-268 CNS -46.6% | SF-295 CNS -81.5% | SF-539 CNS -64.8% | UACC-257 melanoma -88.8% | M14 melanoma -74.2% | HCT-15 colon -57% | HT29 colon -47.5% | SNB-75 CNS -75.3% | SNB-19 CNS -93% | U251 CNS -86.8% | PC-3 prostate -50.8% | SK-MEL-5 melanoma -93.5% | UACC-62 melanoma -78.3% | LOX IMVI melanoma -70.3% | SK-MEL-28 melanoma -87.3%

CCOC(=O)C1=CCC(n2cc(C)c(=O)[nH]c2=O)O1 (stereo not given)
active: RXF 393 renal -5.82%
inactive: DU-145 prostate 119% | K-562 leukemia 99.4% | MALME-3M melanoma 120% | MDA-MB-231 breast 97.3% | SF-268 CNS 117% | SF-295 CNS 116% | SF-539 CNS 101% | UACC-257 melanoma 96.3% | M14 melanoma 106% | HCT-15 colon 111% | HT29 colon 110% | SNB-75 CNS 103% | SNB-19 CNS 103% | U251 CNS 98.8% | PC-3 prostate 84.7% | SK-MEL-5 melanoma 112% | UACC-62 melanoma 96% | LOX IMVI melanoma 98.6% | SK-MEL-28 melanoma 112%

O=C(C(=O)c1cc(Br)ccc1O)c1cc(Br)ccc1O
inactive: DU-145 prostate 67.7% | K-562 leukemia 42.8% | MALME-3M melanoma 31.2% | MDA-MB-231 breast 64.8% | RXF 393 renal 65.7% | SF-268 CNS 38.1% | SF-295 CNS 67.9% | SF-539 CNS 53.2% | UACC-257 melanoma 43.1% | M14 melanoma 66.9% | HCT-15 colon 54% | HT29 colon 93.7% | SNB-75 CNS 59.8% | SNB-19 CNS 37.9% | U251 CNS 43.6% | PC-3 prostate 46.5% | SK-MEL-5 melanoma 14.7% | UACC-62 melanoma 11.7% | LOX IMVI melanoma 39.1% | SK-MEL-28 melanoma 51.1%

CC[C@@H](c1ccc(O)c(O)c1)[C@@H](CC)c1ccc(O)c(O)c1
inactive: DU-145 prostate 110% | K-562 leukemia 31.8% | MALME-3M melanoma 39.2% | MDA-MB-231 breast 89.7% | RXF 393 renal 71.5% | SF-268 CNS 98% | SF-295 CNS 130% | SF-539 CNS 102% | UACC-257 melanoma 101% | M14 melanoma 62.4% | HCT-15 colon 58.1% | HT29 colon 95.4% | SNB-75 CNS 82.4% | SNB-19 CNS 97.7% | U251 CNS 89.9% | PC-3 prostate 75.5% | SK-MEL-5 melanoma 91.4% | UACC-62 melanoma 64.5% | LOX IMVI melanoma 61% | SK-MEL-28 melanoma 87.1%

O=C(Nc1nc2c(C(F)(F)F)cccc2s1)c1cc(Cl)ccc1O
active: K-562 leukemia 5.1% | MALME-3M melanoma -24.8% | MDA-MB-231 breast -13.2% | RXF 393 renal -5.36% | SF-295 CNS -21.2% | UACC-257 melanoma -23.7% | M14 melanoma 8.01% | HT29 colon 0.653% | U251 CNS 3.11% | PC-3 prostate 3.52% | SK-MEL-5 melanoma -46.7% | UACC-62 melanoma -37.3% | LOX IMVI melanoma 5.52%
inactive: DU-145 prostate 23% | SF-268 CNS 21.2% | SF-539 CNS 15% | HCT-15 colon 12.3% | SNB-75 CNS 14% | SNB-19 CNS 10.2% | SK-MEL-28 melanoma 28.6%

O=C(Nc1ccccc1OC(=O)c1ccccc1)c1ccccc1
inactive: DU-145 prostate 112% | K-562 leukemia 25.2% | MALME-3M melanoma 93.9% | MDA-MB-231 breast 56.1% | RXF 393 renal 121% | SF-268 CNS 47.3% | SF-295 CNS 109% | SF-539 CNS 95.7% | UACC-257 melanoma 63.8% | M14 melanoma 102% | HCT-15 colon 88.5% | HT29 colon 51.9% | SNB-75 CNS 101% | SNB-19 CNS 87.4% | U251 CNS 47% | PC-3 prostate 88.5% | SK-MEL-5 melanoma 97.4% | UACC-62 melanoma 82.6% | LOX IMVI melanoma 60.1% | SK-MEL-28 melanoma 118%

COc1cnc2c(c1)C(=O)c1c-2n(CCCNC2=NCCS2)c(=O)c2cc(F)ccc12
inactive: DU-145 prostate 14.9% | MALME-3M melanoma 27.8% | MDA-MB-231 breast 51% | RXF 393 renal 35.1% | SF-268 CNS 23.2% | UACC-257 melanoma 21.8% | HCT-15 colon 43.3% | HT29 colon 22.2% | SNB-75 CNS 33.1% | SNB-19 CNS 54.6% | U251 CNS 12.1% | PC-3 prostate 36.9% | UACC-62 melanoma 17.4% | SK-MEL-28 melanoma 79.2%
active: K-562 leukemia -34.4% | SF-295 CNS -5.74% | SF-539 CNS -13.2% | M14 melanoma 5.96% | SK-MEL-5 melanoma 0.102% | LOX IMVI melanoma -73.8%

CCCCc1n(Cc2ccc3ccccc3c2)cc[n+]1Cc1ccc2ccccc2c1
active: K-562 leukemia -17.9% | MALME-3M melanoma -52.8% | MDA-MB-231 breast -92.9% | RXF 393 renal -42.7% | SF-268 CNS -12.6% | SF-295 CNS -14.1% | SF-539 CNS -4.06% | UACC-257 melanoma -33.8% | M14 melanoma -75.2% | HT29 colon -34.4% | SNB-75 CNS -18% | SNB-19 CNS -22.9% | U251 CNS -46.5% | PC-3 prostate -29.7% | SK-MEL-5 melanoma -97.8% | UACC-62 melanoma -85.9% | LOX IMVI melanoma -88.2% | SK-MEL-28 melanoma -55%
inactive: DU-145 prostate 13.6% | HCT-15 colon 49.5%

COc1cc(/C=N/OC(=O)Nc2ccccc2)cc(OC)c1OC
inactive: DU-145 prostate 115% | K-562 leukemia 107% | MALME-3M melanoma 97.9% | MDA-MB-231 breast 92.6% | RXF 393 renal 121% | SF-268 CNS 107% | SF-295 CNS 129% | SF-539 CNS 100% | UACC-257 melanoma 105% | M14 melanoma 107% | HCT-15 colon 112% | HT29 colon 104% | SNB-75 CNS 85.2% | SNB-19 CNS 105% | U251 CNS 107% | PC-3 prostate 91.1% | SK-MEL-5 melanoma 102% | UACC-62 melanoma 90.5% | LOX IMVI melanoma 90.6% | SK-MEL-28 melanoma 104%

COc1ccc(Oc2ccccc2NC(=O)CNC(=O)c2cccc3ccccc23)cc1
inactive: DU-145 prostate 17.5% [5 µM] | MALME-3M melanoma 72.9% [5 µM] | MDA-MB-231 breast 29.4% [5 µM] | RXF 393 renal 10.3% [5 µM] | SF-268 CNS 44.1% [5 µM] | SF-295 CNS 13.2% [5 µM] | UACC-257 melanoma 48.6% [5 µM] | M14 melanoma 12.6% [5 µM] | HCT-15 colon 17.2% [5 µM] | SNB-75 CNS 41.6% [5 µM] | SNB-19 CNS 51.4% [5 µM] | U251 CNS 16.9% [5 µM] | PC-3 prostate 21.5% [5 µM] | SK-MEL-5 melanoma 10.3% [5 µM] | UACC-62 melanoma 37.5% [5 µM] | LOX IMVI melanoma 22.3% [5 µM] | SK-MEL-28 melanoma 60.6% [5 µM]
active: K-562 leukemia 8.48% [5 µM] | SF-539 CNS -21.5% [5 µM] | HT29 colon 2.75% [5 µM]
